FBW7 act: FBW7 E3 ligase activators, primary screen, biochemical, AlphaScreen, human | F-box/WD repeat-containing protein 7 (Homo sapiens), Q969H0 | AlphaScreen FBW7–phospho-cyclin E peptide binding, activator screen | normalized activity (activation), % at 26.1 µM | 650,000 tested, 0.13% active | AID 1259310, 2017; in the data active = normalized activity above about 1.9%;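 note: purified mutant Fbw7 with reduced substrate affinity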
TEAD-YAP inh: TEAD-YAP interaction inhibition, primary screen, TEAD-YAP interaction inhibitor project, luminescence, HEK-TIYL cells; inhibition, % at 9.12 µM; AID 1259422, 2018; TEAD-Gal4/YAP UAS-luciferase luminescence; 640,000 tested, 1.4% active; in the data active = inhibition above about 32%;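 note: 0% = median of test compound wells and 100% = reference inhibitor wells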
MITF inh: MITF inhibitors, primary screen, biochemical, AlphaScreen, human. Microphthalmia-associated transcription factor (Homo sapiens), O75030. AlphaScreen MITF homodimerization, bead proximity signal. inhibition, % at 2.6 µM. 650,000 tested, 0.91% active. AID 1259374, 2018; in the data active = inhibition above about 50%;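 note: 0% = vehicle wells with protein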
GPR151 activ: activators of human GPR151, primary screen, cell-based, PathHunter beta-arrestin, luminescence. G-protein coupled receptor 151 (Homo sapiens), Q8TDV0. PathHunter beta-arrestin GPR151 cells. activation, % at 11.2 µM. 650,000 tested, 1% active; in the data active = activation above about 4.9%;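 note: 0% = median of compound wells and 100% = cells with positive control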
MITF confirm: MITF inhibitors, retest of hits, confirmation, biochemical, AlphaScreen, triplicate | shares compounds with MITF inh | AlphaScreen MITF homodimerization, biotin/His-MITF beads | inhibition, % at 2.6 µM | 4,700 tested, 16% active | AID 1259372, 2018;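 active = inhibition above a cutoff derived from the DMSO control wells, cut at about 28% in these data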;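 note: 0% = MITF dimer wells with DMSO only; inhibitors lower the bead chemiluminescence by keeping MITF from dimerizing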
AS interf DR: AlphaScreen optical interference compounds, dose response, counter-screen, biochemical, HTS; shares compounds with MITF inh; AlphaScreen optical interference counterscreen, cell-free; IC50, µM; 480 tested, 6% active; call rule not given here
AS interf ctr: AlphaScreen optical interference compounds, counter-screen for MITF inhibitor project, biochemical, triplicate | shares compounds with MITF inh | LysRS AlphaScreen counterscreen, signal interference | inhibition, % at 2.6 µM | 4,700 tested, 7.6% active | AID 1259376, 2018;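 active = inhibition above a cutoff derived from the DMSO control wells, cut at about 30% in these data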
* marks the source's active call; other numbers are inactive results; / = no result given. Hits are enriched below; roughly 3.5% of the tested compounds scored in any of these assays.

SMILES | FBW7 act | TEAD-YAP inh | MITF inh | GPR151 activ | MITF confirm | AS interf ctr | others
Nc1nc(SCC(=O)Nc2cc([N+](=O)[O-])ccc2F)n[nH]1 | 0 | 7 | 51* | 1 | 2 | 2
CCOC(=O)C1CCN(S(=O)(=O)c2ccc(Cl)cc2OC)CC1 | 0 | -6 | 59* | 0 | 17 | 14
N#Cc1ccccc1Nc1cc(NC(=O)Cc2ccc(F)cc2)ncc1C(F)(F)F | 0 | 20 | 17 | 0 | / | /
CCOC(=O)C1=C(C)N=c2s/c(=C\c3ccc(N(C)C)c(Br)c3)c(=O)n2C1c1ccccc1 (configuration not stated) | 0 | -4 | 12 | 1 | / | /
COc1ccc(/C=C/C(=O)NCc2ccccn2)cc1 | 0 | -22 | -10 | 0 | / | /
O=C(NNC(=O)C1CCCCC1)c1cnccn1 | 0 | -3 | 13 | 0 | / | /
COc1cc(CN2CCN(Cc3ccccc3Br)CC2)cc(OC)c1O | 1 | -1 | 68* | -1 | 2 | 18
Cc1cccc(N2C(=O)c3ccc(C(=O)Nc4ccccc4)cc3C2=O)c1 | 0 | 0 | -1 | 0 | / | /
CCCCNc1nc(SCC(=O)Nc2ccc(OCC)cc2)nc2ccccc12 | 0 | 17 | 2 | 1 | / | /
O=C(Cn1cccn1)N1CCC(c2[nH]ncc2Cc2ccccc2)CC1 | 0 | 14 | -6 | 1 | / | /
Cc1ccc(-c2nnc(SCC(=O)Nc3cccc(Cl)c3C)nc2-c2ccc(C)cc2)cc1 | 0 | 16 | 3 | 0 | / | /
O=C(COc1ccccc1)N1CCC(Cn2cnc3ccccc32)CC1 | 0 | 7 | 56* | -1 | 9 | 12
CC1CCCC(NC(=O)CCNC(=O)Cn2cnc3sc4c(c3c2=O)CCCC4)C1C (configuration not stated) | 0 | 7 | 10 | 1 | / | /
COc1ccc(CN2CCN(Cc3cccn3-c3cccnc3)CC2CCO)cc1C (configuration not stated) | 0 | 6 | 10 | -1 | / | /
CC(=O)c1cccc(NC(=O)COc2ccc(C(C)(C)C)cc2)c1 | 0 | 1 | 0 | 1 | / | /
O=c1[nH]nc(N/N=C/c2cccc(Br)c2)c(=O)[nH]1 | 0 | 6 | 9 | 2 | / | /
c1ccc2c(OCCOCCNCCN3CCOCC3)cccc2c1 | 0 | 6 | 52* | 1 | 7 | 21
CCCCc1nc2ccccc2c(NC(=O)CN(CCCC)CCCC)c1CCC | 0 | -7 | 83* | 2 | 15 | -10
O=C(NNC(=S)Nc1ccc2c(c1)OCO2)c1ccccn1 | -2 | -47 | 117* | -2 | 96* | 91*
Cc1cc(SCC(=O)NCc2ccc(F)cc2)nc(=O)[nH]1 | 0 | 2 | -8 | -1 | / | /
O=C1CCCN1CCCNc1nc(N2CCN(c3ccccn3)CC2)nc2c1ncn2CCN1CCCC1=O | 0 | 0 | 8 | -1 | / | /
C(=C\c1ncc2ccccn12)/c1ccccc1 | 0 | -36 | 56* | -3 | -70 | -11
Cc1cccc(CN2CCN(Cc3ccccn3)CC2)c1 | 0 | 3 | 72* | -1 | 6 | 20
O=C(NCCCn1ccnc1)C(=O)NCC1OCCCN1S(=O)(=O)c1ccccc1 (configuration not stated) | -1 | -2 | 66* | 3 | 35* | 45*
Cc1ccc(N2CC(=O)Nc3c(sc4nc(C)cc(C)c34)C2=O)cc1 | 0 | 3 | -6 | 2 | / | /
SMILES | FBW7 act | TEAD-YAP inh | MITF inh | GPR151 activ | MITF confirm | AS interf ctr | others
CC1CCN(Cc2nnnn2CCCC(=O)NCCc2cccc(Cl)c2)CC1 | 0 | 5 | 65* | 1 | 0 | 13
COc1ccc(OC)c(N(CC(=O)Nc2ccccc2F)S(C)(=O)=O)c1 | 0 | 6 | 2 | 2 | / | /
c1ccc(-c2ccccc2OCCN2CCNCC2)cc1 | 0 | -5 | 66* | 0 | 21 | 10
COc1cccc(CN2CCN(Cc3cccc(Br)c3)CC2)c1OC | 0 | 1 | 70* | 0 | 5 | 3
COc1ccc(CN2CCN(Cc3ccc(Br)cc3)CC2)c(OC)c1 | -1 | -13 | 36 | -2 | / | /
CN(Cc1ccncc1)C(Cc1ccccc1)C1CCN(Cc2ccn[nH]2)CC1 (configuration not stated) | 0 | -3 | -3 | 0 | / | /
O=C(CNC1CCCC1)Nc1ccc(CN2CCCCC2)cc1 | 0 | -6 | 65* | 1 | 3 | 16
Cc1cc(NS(=O)(=O)c2ccc(NC(=S)NC(=O)C(C)(C)C)cc2)no1 | 0 | 6 | 14 | 1 | / | /
CCc1ccccc1NC(=O)CCCN1C(=S)NC(C)(C)CC1C (configuration not stated) | 0 | 5 | -3 | 0 | / | /
CCOC(=O)c1c(NC(=O)c2nn(C)cc2Cl)sc2c1CCCC2 | 0 | 7 | 93* | -1 | 3 | -2
C/C(=N\NC(=O)CC1=NNC(=O)C1)c1ccco1 | 0 | -1 | 51* | 0 | 36* | -2 | AS interf DR=>6.5
COc1ccc(CCNCC(=O)N2c3ccccc3C(C)CC2(C)C)cc1 (configuration not stated) | 0 | 4 | 14 | 0 | / | /
Cc1ccc(CN2CCN3C(=O)[C@H](CO)NC(=O)[C@H]3C2)cc1C | 0 | 5 | 15 | 0 | / | /
NC(=O)NC(=O)CC1S/C(=N/N=C2\CSC(=O)N2)NC1=O (configuration not stated) | 0 | 10 | 96* | -1 | 72* | 100*
Cc1cc2cc3c(cc2n2c(=O)n(CCN(C)C)nc12)OCO3 | 0 | -4 | 0 | 0 | / | /
CC(C)C(C)NC(=O)CSc1nnc(NCc2ccccc2)s1 (configuration not stated) | 0 | -9 | 53* | 1 | 3 | 8
CCN1CCN(CCOCCOc2ccccc2Br)CC1 | 0 | 4 | 56* | 1 | 13 | 15
CS(=O)(=O)N1CCC(N2CCN(Cc3ccccc3)CC2)CC1 | 0 | -3 | 54* | 1 | 7 | 20
CCC1SC(CC)C(=O)N(CC(=O)Nc2cc(OC)ccc2OC)C1=O (configuration not stated) | 1 | 4 | 17 | -1 | / | /
CC(=O)Nc1ccc(-c2cn3c4c(sc3n2)CCCC4)cc1 | 0 | -36 | -1 | 0 | / | /
Cc1ccccc1CN1CCN(C2CCCC2)CC1 | 0 | 9 | 57* | 3 | -18 | 4

Bioassay records (PubChem BioAssay)
